# Bioassay records: PubChem BioAssay, National Center for Advancing Translational Sciences (NCATS)
# SARS PLP yeast: qHTS of Yeast-based Assay for SARS-CoV PLP; Potency, µM (highest dose often 32.9 µM), actives largely listed as activators; AID 485353, 2010; S. cerevisiae expressing SARS-CoV PLpro, growth rescue; hit rate 0.19% among 330,000; calls by dose curve; note: nearly all actives have a fitted effect of over 55% in size
# AMA1-RON2 inh: qHTS for Inhibitors of AMA1-RON; Towards Development of Antimalarial Drug Lead: Primary Screen; Plasmodium falciparum AMA1 (3D7) - RON2 peptide interaction; hit rate 0.2% among 360,000; AlphaScreen AMA1-biotinylated RON2 peptide binding; Potency, µM (highest dose often 58.2 µM), usual class: inhibitors; note: nearly all actives have a fitted effect of over 45% in size
#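 AMA1 (3D7) with his tag at 25 nM final met compounds first, then biotinylated RON2 peptide at 25 nM; detection used donor plus acceptor beads, 10 µg/mL apiece, read by AlphaScreen after 30 min at room temperature.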
# Cycloheximide cs: Cycloheximide Counterscreen for Small Molecule Inhibitors of Shiga Toxin; cell reporter, cycloheximide protein synthesis inhibition counterscreen; hit rate 12% among 300,000; max response, %; in the data active = max response mostly above about 13%, no sharp cut-off; inactive = mostly below about 14%; note: read at 38.3 µM for the half of the compounds with a filed dose
# Pf growth 96h: Primary qHTS for delayed death inhibitors of the malarial parasite plastid, 96 hour incubation. P. falciparum luciferase reporter growth, 96 h. Potency, µM (top dose mostly 28.7 µM), actives largely listed as inhibitors. hit rate 6.9% among 320,000
#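 Readout is luminescence from an integrated firefly luciferase in P. falciparum. Red cells, 2% hematocrit and 0.05% parasitemia final, were cultured with compound through two parasite generations (96 hours) at 37 C, 5% CO2.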
# Shiga toxin inh: A qHTS for Small Molecule Inhibitors of Shiga Toxin | AID 2315, 2010 | inhibition, % at 38.7 µM | hit rate 9.2% among 290,000 | Vero cells, Shiga toxin protein synthesis inhibition reporter; in the data active = inhibition mostly above about 28%, no sharp cut-off; inactive = mostly below about 43%
# Pf growth 48h: Primary qHTS for delayed death inhibitors of the malarial parasite plastid, 48 hour incubation | hit rate 5.9% among 310,000 | Potency, µM (top dose mostly 28.7 µM), usual class: inhibitors | P. falciparum luciferase growth in erythrocytes, 48 h
#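 Compounds are pin-transferred into medium, infected erythrocytes (2% hematocrit, 0.1% parasitemia final) are added, and plates sit one parasite generation at 37 C in 5% CO2. Detection reagent is then added and luminescence measured.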
# Numbers stand for hits; n = inactive; u = inconclusive; x = not tested or not shown; + = active, no number; [ ] = dose if it differs, or a comment. Only some compounds are listed: those with a hit (about 19% of all), similar ones and a draw of the others. Unless noted, calls come from the whole dose curve; as a rule, active = well fitted curve in the direction sought with a large enough effect; inconclusive = small, poorly fitted or top-dose-only effect, or another doubt; inactive = no such curve, though single readings can be large; an effect the other way counts as inactive or inconclusive.
SMILES,SARS PLP yeast,AMA1-RON2 inh,Cycloheximide cs,Pf growth 96h,Shiga toxin inh,Pf growth 48h
Nc1nc2ccc(Cl)cc2[nH]1,x,n,x,x,x,x
O=C(Nc1ccc(Oc2ccc(NC(=O)Nc3ccc([N+](=O)[O-])cc3)cc2)cc1)Nc1ccc([N+](=O)[O-])cc1,n,n,n,u,n,u
Nc1nnc(SCC(=O)NNC(=O)c2ccccc2F)s1,n,n,x,x,x,x
CC(C)[C@H](NC(=O)c1ccccc1)C(=O)OCC(=O)c1ccccc1F,n,n,16,n,n,n
Cc1ccc(N/C(=C\C(=O)c2ccccc2)C(=O)O)cc1,n,n,47,n,100,n
C#CCOCCOCCOCCNc1nc(N2CCN(C(=O)[C@H]([C@@H](C)CC)n3cc(CCCCN)nn3)CC2)nc(N2CCN(C(=O)[C@H](C)n3cc(CCCN=C(N)N)nn3)CC2)n1,n,n,x,n,x,u
COc1ccccc1/C=N\Nc1ccccc1[N+](=O)[O-],n,u,48.9,n,73.0,n
CCOC(=O)[C@]12CCC=C1N(CCC1=CCCCC1)C(=O)[C@H](CC(=O)N1CCCCC1)C2,x,n,x,x,x,x
O=C(NCc1ccccc1)c1nc2c(nnn2Cc2cccc(Cl)c2)c(=O)[nH]1,n,n,n,2.9µM,n,n
O=C1c2cccc(O)c2C(=O)c2c(O)cc(CO)cc21,x,n,n,x,n,x
CC(C)OC(=O)C(C)Oc1ccc(C(=O)NCCc2ccccc2)cc1 (stereo not drawn),n,n,25,n,40,n
O=c1nc(NCc2ccccc2Cl)cn[nH]1,n,n,n,n,n,x
CC(C)(C)/C(O)=C/c1nc2cc(Cl)ccc2oc1=O,n,n,n,5.9µM,n,9.3µM
O=C(CCNC(=O)c1ccccc1Cl)Nc1nnc(C2CC2)s1,n,n,n,n,n,n
CCOP(=O)(OCC)/C(=N/OC(=O)c1ccc(Cl)cc1Cl)C(N)=O,n,n,n,n,n,n
Cc1cc(NC(=O)CN2CCOCC2)n(-c2ccccc2)n1,n,n,n,n,n,n
CN(Cc1ccccc1)C(=O)c1ccc(NC(=O)C2=CSCCO2)cc1,n,n,48,u,44,n
N#CC1=C(N)C(C#N)(C#N)C(c2cccnc2)C2CCCC=C12 (stereo not drawn),n,x,n,n,n,n
Cc1n[nH]c(C)c1CN(C)C(=O)c1cc(COc2ccc(F)c(F)c2)on1,n,n,n,n,n,n
c1ccc2oc(-c3ccn[nH]3)cc2c1,n,n,39,n,90,n
CCOC(=O)CSC1=Nc2ccccc2C2=NC(CC(=O)NCc3ccc4c(c3)OCO4)C(=O)N12 (stereo not drawn),n,u,n,n,n,4.1µM
COc1ccc(C2C(C(C)=O)=C(O)C(=O)N2c2ccc(Br)cn2)cc1 (stereo not drawn),n,n,n,4.1µM,n,u
CCOC(=O)CCc1c(C(=O)OCC)[nH]c(CC)c1C(=O)OCc1ccccc1,n,n,n,u,n,u
CC1(C)CC(=O)C2=C(C1)Oc1ncn(Cc3ccco3)c(=N)c1C2c1ccccc1 (stereo not drawn),n,n,n,6.6µM,n,u
Nc1ccccc1Oc1ccc2ccccc2c1,n,n,n,u,42.5,n
SMILES,SARS PLP yeast,AMA1-RON2 inh,Cycloheximide cs,Pf growth 96h,Shiga toxin inh,Pf growth 48h
CCCCN1C2CCCC1CC(NC(=O)C1CCCCC1)C2 (stereo not drawn),n,n,n,u,n,n
CC(=O)C1=C(C)Nc2ncnn2C1c1ccccc1OCc1ccccc1 (stereo not drawn),n,n,n,n,n,8.3µM
Cc1ccc(NC(=O)COc2ccccc2C(N)=O)cc1S(=O)(=O)N1CCCCCC1,n,n,x,4.65µM,x,u
COc1ccc(-c2cc(C(=O)NC(C)C)no2)cc1,n,n,n,n,58,x
O=C(c1ccnc(Cl)c1)N1CCCC(N2CCN(c3ccccc3F)CC2)C1 (stereo not drawn),n,n,n,n,n,n
CC(C)Oc1ccc(S(=O)(=O)N2CCOCC2)cc1NC(=O)c1ccc(Cl)c(S(=O)(=O)N2CCOCC2)c1,x,n,x,x,x,x
C[C@H](NC(N)=O)C(=O)Nc1ccc2c(c1)OCO2,n,n,23,n,n,n
COc1ccc(S(=O)(=O)Nc2ccc(N3CCOCC3)cc2)cc1,n,n,n,n,n,x
CCC(=O)Nc1ccc(/C(C)=N\NC(=O)c2ccc(C)s2)cc1,n,n,15,u,n,u
O=C(NCCc1ccc(Cl)cc1)c1cnccn1,n,n,17,n,n,n
Cc1ccc(S(=O)(=O)N(C)C)cc1-n1c(SCC(=O)Nc2ccccc2)nc2ccccc2c1=O,n,n,n,u,n,u
O=C(/C=C\N1CCOCC1)c1ccc(Br)cc1,n,n,26.7,u,33.9,n
COC(=O)c1cc(C(=O)c2ccc(Cl)cc2Cl)cn1C,n,n,n,5.2µM,n,4.7µM
CN1C(=O)C(C)(C)c2cc(S(=O)(=O)N3CCC(C(=O)NCc4ccc(F)cc4)CC3)ccc21,n,n,n,13µM,n,u
O=C(N/N=C\c1cccc(Cl)c1)c1ccc(Cn2cc(Br)c([N+](=O)[O-])n2)o1,u,n,n,u,24,u
C=C(C)C1CC=C(C)/C(=N/NC(=O)COc2ccc(C)cc2)C1 (stereo not drawn),n,n,n,n,n,n
c1ccc2c(c1)CCN(c1ncnc3c1[nH]c1ccccc13)C2,n,n,n,7.4µM,n,5.2µM
Cc1occc1C(=O)NC(C)C12CC3CC(CC(C3)C1)C2 (stereo not drawn),n,n,n,n,n,u
O=C(CCC1CCCCC1)NCCS(=O)(=O)N1CCN(c2ccccc2)CC1,n,n,x,n,x,n
CC12CC(NC(=O)N1c1cccc(C(=O)N3CCN(c4ccccc4)CC3)c1)c1ccccc1O2 (stereo not drawn),n,n,n,u,n,8.3µM
Cc1ccc2cc(CN(CC3CCCO3)C(=O)NC3CCCCC3)c(=O)[nH]c2c1C (stereo not drawn),n,n,n,n,n,n
O=C(CC1C(=O)NCCN1Cc1ccc(Cl)c(F)c1)NC1CCCCC1 (stereo not drawn),n,n,n,u,n,n
O=S(=O)(Nc1cc(S(=O)(=O)N2CCOCC2)ccc1NCC1CCCO1)c1ccc(F)cc1 (stereo not drawn),n,n[11.6 µM],x,u,x,n
Cc1ccc(CSc2nnc(CNc3ccc(F)cc3)o2)cc1,n,n,n,n,n,n
C=CCn1c(COc2cccc(C)c2)nnc1SCn1nnc2ccccc2c1=O,n,n,14,n,n,n
CN1Cc2c(N3CCOCC3)nc(SCc3ccccc3)c(C#N)c2CC1(C)C,n,n,n,n,n,n
CC(C)(C)OC(=O)C[C@H]1C/C=C\C[C@@H](CC(=O)N(CCO)Cc2ccccc2)C(=O)N[C@H](Cc2c[nH]c3ccccc23)COC1=O,n,n,x,x,x,x
